What all share (assay): yeast three-hybrid, YBZ-1, SC-Leu-His + 0.5 mM 3-AT, 4 days
What all share (conditions): tags: N-Gal4 AD-HA kept; label: inside an RPR1-promoter hybrid RNA with tandem MS2 sites; ssRNA

For experiment [1], the target named is PUM1 PUF domain R5-SAT (Homo sapiens, UniProt Q14671 828-1176, C1007S;R1008A;Q1011T). The procedure, abridged:
(§1)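 The interaction score is the log change in how often each variant appears, from input to selection. Frequencies came from PCR-amplified, Illumina-sequenced repeat regions of Pumilio-1 PUF domain libraries grown in strain YBZ-1 (LexA–MS2 coat fusion, HIS3 reporter) alongside matching RNA elements. Input plates were SC-Leu and selection plates were SC-Leu-His + 0.5 mM 3-AT, each for four days, and the log2 calculation used a pseudocount of 1 where a variant was absent.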

In experiment [2] the target is PUM1 PUF domain R5-SFS (Homo sapiens, UniProt Q14671 828-1176, C1007S;R1008F;Q1011S). The procedure, abridged: as §1
The target of experiment [3] is PUM1 PUF domain R1-RYL (Homo sapiens, UniProt Q14671 828-1176, S863R;R864Y;Q867L). The procedure, abridged:
as §1

In experiment [4] the target is PUM1 PUF domain R8-RWR (Homo sapiens, UniProt Q14671 828-1176, N1122R;Y1123W;Q1126R). The procedure, abridged:
as §1

Experiment [5] has as its target PUM1 PUF domain R4-PHM (Homo sapiens, UniProt Q14671 828-1176, N971P;Q975M). Summed up:
as §1

Experiment [6] concerns the target PUM1 PUF domain R7-KYK (Homo sapiens, UniProt Q14671 828-1176, S1079K;N1080Y;E1083K). Summed up:
as §1

In experiment [7] the target is T1, PUM1 PUF domain R6-RYA (Homo sapiens, UniProt Q14671 828-1176, N1043R;Q1047A).
T1 sequence: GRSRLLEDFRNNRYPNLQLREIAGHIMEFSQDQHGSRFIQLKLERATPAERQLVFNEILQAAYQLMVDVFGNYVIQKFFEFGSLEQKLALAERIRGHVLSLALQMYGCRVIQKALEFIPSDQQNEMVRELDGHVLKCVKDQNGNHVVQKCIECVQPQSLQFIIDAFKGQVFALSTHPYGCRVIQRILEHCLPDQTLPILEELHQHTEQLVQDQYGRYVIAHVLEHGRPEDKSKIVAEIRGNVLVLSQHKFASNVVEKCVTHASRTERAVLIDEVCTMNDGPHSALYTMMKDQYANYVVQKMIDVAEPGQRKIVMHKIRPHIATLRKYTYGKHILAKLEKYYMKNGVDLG
The procedure, abridged:
as §1

Experiment [8] concerns the target PUM1 PUF domain R5-LFQ (Homo sapiens, UniProt Q14671 828-1176, C1007L;R1008F). The procedure, abridged:
as §1

Experiment [9] concerns the target T2, PUM1 PUF domain R6-SYM (Homo sapiens, UniProt Q14671 828-1176, N1043S;Q1047M).
T2 sequence: T1 sequence with R216S, A220M
The procedure, abridged: as §1

The target of experiment [10] is PUM1 PUF domain R4-SRC (Homo sapiens, UniProt Q14671 828-1176, N971S;H972R;Q975C). The procedure, abridged:
as §1

Changes are numbered by the printed parent chain.

PUM1 PUF domain R7-KYK, sequence (Q14671 828-1176 S1079K/N1080Y/E1083K): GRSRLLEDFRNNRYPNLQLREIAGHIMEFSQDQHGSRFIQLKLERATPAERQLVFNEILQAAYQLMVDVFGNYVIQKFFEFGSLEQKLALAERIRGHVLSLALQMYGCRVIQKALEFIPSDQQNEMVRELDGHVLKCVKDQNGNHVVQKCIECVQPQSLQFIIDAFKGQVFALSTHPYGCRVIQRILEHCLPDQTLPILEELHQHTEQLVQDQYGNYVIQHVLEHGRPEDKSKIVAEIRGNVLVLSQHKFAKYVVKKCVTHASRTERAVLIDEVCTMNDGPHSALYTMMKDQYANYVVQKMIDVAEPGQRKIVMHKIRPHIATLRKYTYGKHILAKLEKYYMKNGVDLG

Regarding “GGCUAGAACUAGUGGAUCCCCCGGCGCCCGGCGGCUCGAGCCCGGGUAAGUGUGAAUAGUCUGCAUGCCGCCGGGCGCCAUGCCUGCAGGUCGACUCUAGAAAACAUG”, in [1], the binding signal is 2.75 log2 enrichment (interaction score).
Take “GGCUAGAACUAGUGGAUCCCCCGGCGCCCGGCGGCUCGAGCCCGGGUAAGUGUCAAUAGUCUGCAUGCCGCCGGGCGCCAUGCCUGCAGGUCGACUCUAGAAAACAUG”: the binding signal in experiment [2] is 3.78 log2 enrichment (interaction score).
Consider “GGCUAGAACUAGUGGAUCCCCCGGCGCCCGGCGGCUCGAGCCCGGGUAAGUGUAAAUUGUCUGCAUGCCGCCGGGCGCCAUGCCUGCAGGUCGACUCUAGAAAACAUG”, for which the binding signal in experiment [3] is 2.71 log2 enrichment (interaction score).
On the same count and under the same terms, the value for “GGCUAGAACUAGUGGAUCCCCCGGCGCCCGGCGGCUCGAGCCCGGGUAAGUGUAAAUCGUCUGCAUGCCGCCGGGCGCCAUGCCUGCAGGUCGACUCUAGAAAACAUG” was 2.26 log2 enrichment (interaction score).
Consider “GGCUAGAACUAGUGGAUCCCCCGGCGCCCGGCGGCUCGAGCCCGGGUAAGCGUAAAUAGUCUGCAUGCCGCCGGGCGCCAUGCCUGCAGGUCGACUCUAGAAAACAUG”, for which the binding signal in [4] is 7 log2 enrichment (interaction score).
As to “GGCUAGAACUAGUGGAUCCCCCGGCGCCCGGCGGCUCGAGCCCGGGUAAGUGUAUAUAGUCUGCAUGCCGCCGGGCGCCAUGCCUGCAGGUCGACUCUAGAAAACAUG”, the binding signal in [5] was 5.12 log2 enrichment (interaction score).
For the sequence “GGCUAGAACUAGUGGAUCCCCCGGCGCCCGGCGGCUCGAGCCCGGGUAAGUAUAAAUAGUCUGCAUGCCGCCGGGCGCCAUGCCUGCAGGUCGACUCUAGAAAACAUG”, the binding signal in experiment [6] is 4.11 log2 enrichment (interaction score).
The same measure, in the same setting: then “GGCUAGAACUAGUGGAUCCCCCGGCGCCCGGCGGCUCGAGCCCGGGUAAGUCUAAAUAGUCUGCAUGCCGCCGGGCGCCAUGCCUGCAGGUCGACUCUAGAAAACAUG”, with 5.83 log2 enrichment (interaction score).
For “GGCUAGAACUAGUGGAUCCCCCGGCGCCCGGCGGCUCGAGCCCGGGUAAGUGUAAAUAGUCUGCAUGCCGCCGGGCGCCAUGCCUGCAGGUCGACUCUAGAAAACAUG”, the binding signal in experiment [5] was 4.14 log2 enrichment (interaction score); in [7], 3.02 log2 enrichment (interaction score); in experiment [8], 2.45 log2 enrichment (interaction score); in [6], 2.18 log2 enrichment (interaction score); in experiment [9] it was 2.79 log2 enrichment (interaction score); in experiment [10], 4.65 log2 enrichment (interaction score). Further, the binding signal in [4] was 6.58 log2 enrichment (interaction score).

The record behind these values is paper PMC8384837, “Expanding the binding specificity for RNA recognition by a PUF domain”.
